FLuc counter: inhibits or activates purified firefly luciferase, miR-21 counter-screen; P08659; purified FLuc, Km substrates, luminescence inhibition; 360,000 compounds, 6.9% hits; Potency, µM (top dose mostly 57.5 µM), hits mostly inhibitors; further: nearly all actives have a fitted effect of over 55% in size
Target sequence (P08659 whole entry, looked up): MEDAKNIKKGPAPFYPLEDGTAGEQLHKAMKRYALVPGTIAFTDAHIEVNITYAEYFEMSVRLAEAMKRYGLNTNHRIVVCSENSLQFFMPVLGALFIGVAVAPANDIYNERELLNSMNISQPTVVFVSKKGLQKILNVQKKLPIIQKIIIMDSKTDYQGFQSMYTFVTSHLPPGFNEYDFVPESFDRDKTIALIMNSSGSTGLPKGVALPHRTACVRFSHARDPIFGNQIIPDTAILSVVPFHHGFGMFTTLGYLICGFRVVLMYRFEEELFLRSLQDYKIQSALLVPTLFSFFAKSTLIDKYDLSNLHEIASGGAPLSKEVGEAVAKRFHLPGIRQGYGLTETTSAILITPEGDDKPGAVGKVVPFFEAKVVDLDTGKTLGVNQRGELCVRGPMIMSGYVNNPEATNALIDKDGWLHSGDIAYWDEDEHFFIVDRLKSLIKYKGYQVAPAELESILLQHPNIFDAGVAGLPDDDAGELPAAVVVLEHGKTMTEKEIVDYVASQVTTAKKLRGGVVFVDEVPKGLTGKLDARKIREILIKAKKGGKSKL
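Purified P. pyralis luciferase (10nM final) with 10uM D-luciferin and 10uM ATP (Km levels) in 50mM Tris acetate pH 7.5, 10mM Mg acetate, 0.01% Tween-20, 0.05% BSA; qHTS 6-point titration, ~60 µM downward; luminescence read.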
NPC1 prom act: activators of NPC1 promoter | 320,000 compounds, 2.4% hits | Huh7 NPC1 promoter luciferase reporter, 24 h | Potency, µM (top dose mostly 9.22 µM), actives largely listed as activators | AID 485313; further: nearly all actives have a fitted effect of over 60% in size
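Cells: Huh7 expressing luciferase under the NPC1 promoter, 1500/well. Seeded 2 h, compound added, incubated 24 h at 37 °C. Luciferase reagent, 10 min ambient, then luminescence.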
ELG1 genotox: genotoxicity induction in ELG1-luciferase HEK293T cells; HEK293T ELG1-luciferase reporter, luminescence, 16 h; Potency, µM (top dose mostly 46 µM), hits mostly activators; 330,000 compounds, 1.3% hits; further: nearly all actives have a fitted effect of over 60% in size
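Genotoxicity was scored as increased ELG1-luciferase reporter signal, measured by ONE-Glo luminescence (30 min, room temperature). Compound or vehicle exposure of the HEK293T reporter cells lasted 16 hr at 37°C.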
SMN2 splice up: enhancers of SMN2 splice variant expression. HEK293 SMN2-luciferase splicing reporter, luminescence, 30-36 h. Potency, µM (top dose mostly 46.1 µM), hits mostly activators. 210,000 compounds, 2.8% hits. AID 1458; further: nearly all actives have a fitted effect of over 55% in size
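HEK293 cells carry an SMN2 […]–luciferase reporter in which exon 7 inclusion puts luciferase in frame. Cells were plated 10-12 h before compound addition, then incubated 30-36 h at 37C. ONE-Glo luminescence was read; sodium butyrate at 4.5 mM final served as control.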
ELG1 DNA repair: blocks ELG1-dependent DNA repair in HEK293T cells; HEK293T ELG1-luciferase reporter, luminescence, 16 h; DNA damage induced by 5-fluorouridine; Potency, µM (doses to about 46.1 µM), most hits filed as inhibitors; 330,000 compounds, 2.3% hits; further: nearly all actives have a fitted effect of over 55% in size
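Luminescence from the luciferase reporter, measured 30 min after ONE-Glo reagent at room temperature, was the read-out. Beforehand, 2,000 cells per well were exposed for 16 hr at 37 °C to 5-fluorouridine together with compound or vehicle.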
Rab9 promoter act: Rab9 promoter activation | Huh7 Rab9 promoter-luciferase reporter, luminescence, 24 h | Potency, µM (top dose mostly 9.22 µM), actives largely listed as activators | 320,000 compounds, 2.8% hits; further: nearly all actives have a fitted effect of over 60% in size
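Stable Rab9-luc Huh7, 1500 cells/well, 2 h settle; cmpd in DMSO, 24 h, 37 °C/5% CO2; luciferase reagent 10 min RT; luminescence.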
Each line names hits and unclear results; the compound was inactive in the other large screens. Rows were chosen to be rich in hits. Some 9.2% of all compounds tested hit in one or more screens of this group. The call rests on the fitted dose curve; in most records, active means well fitted curve in the direction sought with a large enough effect; inconclusive means small, poorly fitted or top-dose-only effect, or another doubt; inactive means no such curve, though single readings can be large; an effect the other way counts as inactive or inconclusive.

CC1=NN(C(=O)COc2cc(C)ccc2C(C)C)C(O)(c2ccccc2)C1 (stereo not given)	ELG1 DNA repair 21µM (no result: SMN2 splice up)
Cc1ccc(-c2cc(-c3ccc4c(c3)NC(=O)CO4)nc3c2COc2ccccc2-3)cc1	none (no result: NPC1 prom act, ELG1 genotox, ELG1 DNA repair, Rab9 promoter act)
Cc1ccc(OC(=O)CCC(=O)NC(C)c2ccccc2)cc1 (stereo not given)	none
O=C(NNC(=O)c1cccs1)c1cccc(F)c1	ELG1 DNA repair inconclusive (no result: SMN2 splice up)
COc1ccc(S(=O)(=O)N2CCC(N3CCN(Cc4ccc(F)cc4)C(=O)C3=O)CC2)cc1	none (no result: NPC1 prom act, ELG1 genotox, SMN2 splice up, ELG1 DNA repair, Rab9 promoter act)
Cc1ccc(-c2cc(C(=O)NC3=NCCS3)c3ccccc3n2)cc1C	FLuc counter 0.849µM, SMN2 splice up 14.1µM, ELG1 DNA repair inconclusive
O=C(c1ccc2c3n(nc2c1)-c1ccc(Cl)cc1CO3)N1CCCCC1	FLuc counter 5.36µM, NPC1 prom act 2.24µM, ELG1 genotox inconclusive, ELG1 DNA repair inconclusive, Rab9 promoter act 1.78µM (no result: SMN2 splice up)
Cc1ccc(-c2csc(NC(=O)CSc3nc(C)cs3)n2)cc1	FLuc counter inconclusive, NPC1 prom act inconclusive, SMN2 splice up 14µM, ELG1 DNA repair inconclusive
Cc1cc(NCCCn2ccnc2)n2nc(-c3ccc(F)cc3)cc2n1	FLuc counter 9.5µM, ELG1 DNA repair inconclusive
Cc1ccccc1C(=O)N1CCC(C(=O)Nc2ccc(S(=O)(=O)N3CCCCC3)cc2)CC1	ELG1 DNA repair 14.6µM (no result: SMN2 splice up)
COc1ccccc1N1CCN(C(=O)c2cn(C)c3ccc(S(=O)(=O)N4CCOCC4)cc3c2=O)CC1	none
CC1=NN(C(=O)COc2ccc(C)c(C)c2)C(O)(c2ccc(Cl)cc2)C1 (stereo not given)	none
CCc1nc2oc3cc(OC)ccc3c(=O)c2c(=O)n1Cc1ccccc1	none
Cc1cccc(-c2cc(N)n(-c3ccccc3)n2)c1	FLuc counter 4.3µM, NPC1 prom act 1.3µM, ELG1 genotox inconclusive, SMN2 splice up 11µM, ELG1 DNA repair inconclusive, Rab9 promoter act 0.79µM
CCOc1cc2[nH]c(=S)n(CCCC(=O)NCc3ccccn3)c(=O)c2cc1OCC	none (no result: SMN2 splice up)
COc1ccc2nc(NC(=O)CSCc3c(C)noc3C)sc2c1	FLuc counter inconclusive, ELG1 genotox inconclusive, ELG1 DNA repair inconclusive (no result: SMN2 splice up)
COC(=O)Cn1c(O)c(N=NC(=O)c2ccc3c(c2)OCO3)c2ccccc21	FLuc counter 0.953µM, NPC1 prom act inconclusive, ELG1 DNA repair inconclusive (no result: SMN2 splice up)
O=C(Nc1ccc(Cl)cn1)c1ccc2c(Cl)c3c(nc2c1)CCC3	FLuc counter 0.19µM, NPC1 prom act 0.316µM, ELG1 genotox inconclusive, ELG1 DNA repair inconclusive, Rab9 promoter act inconclusive (no result: SMN2 splice up)
COc1cc(C2Nc3ccccc3C(=O)N2c2ccccc2)ccc1O (stereo not given)	ELG1 genotox inconclusive, ELG1 DNA repair inconclusive
O=C(CSc1nc2ccccc2c(=O)n1NC(=O)Cc1ccccc1)NCc1ccccc1	none
CCSc1cc(N2CCOCC2)nc(-c2ccc(Cl)cc2)n1	none
CCOC(=O)c1ccc2nc(Nc3nc4ccc(F)cc4s3)sc2c1	FLuc counter inconclusive, ELG1 DNA repair inconclusive
O=C(Nc1ccccc1C(=O)O)c1cccc(NC(=O)c2ccccc2Br)c1	FLuc counter 24µM (no result: SMN2 splice up)
COc1ccc(NC(=O)CO/N=C(\C)c2cccs2)cc1	none
C=CCn1c(SCC(=O)NC2CCS(=O)(=O)C2)nnc1-c1ccc(Cl)cc1 (stereo not given)	none (no result: SMN2 splice up)
Oc1ccccc1/C=N/Nc1ncc(Br)cn1	FLuc counter inconclusive, ELG1 genotox 16µM, ELG1 DNA repair inconclusive
Nc1n[nH]c(N)c1N=Nc1ccc(Cl)cc1	FLuc counter 15.1µM, ELG1 genotox inconclusive, ELG1 DNA repair inconclusive
O=C(Nc1ccc(F)cc1)c1nc2c(nnn2Cc2cccc3ccccc23)c(=O)[nH]1	FLuc counter 27µM (no result: SMN2 splice up)
COc1ccc(NS(=O)(=O)c2ccc(C(=O)N3CCC(C)CC3)cc2)cc1	ELG1 DNA repair inconclusive (no result: FLuc counter, NPC1 prom act, SMN2 splice up, Rab9 promoter act)
O=C(Nc1ncc([N+](=O)[O-])s1)c1cccs1	FLuc counter 8.5µM, NPC1 prom act 0.89µM, ELG1 genotox inconclusive, ELG1 DNA repair inconclusive, Rab9 promoter act 1µM (no result: SMN2 splice up)
CCn1nc(NC(C)=O)c2cc3cccc(C)c3nc21	none (no result: SMN2 splice up)
NC(=S)N/N=C/c1ccccc1O	none (no result: SMN2 splice up)
Cc1cccc(C(=O)OC(C)C(=O)NCC2CCCCC2)c1O (stereo not given)	none (no result: FLuc counter, SMN2 splice up)

Bioassay records (PubChem BioAssay)
